Assay results taken from PubChem BioAssay (NCI).
Compounds without any hit were thinned out: in the full panel of roughly 83,000, 20% have a hit.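 Note: values are percent growth. 100 is the growth of untreated cells, values between 100 and 0 indicate rising inhibition; between -100 and 0 indicates cell death.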 A number with no mark means an inactive call. Activity calls are given as the source filed them. The calls were made as follows: active = growth percent below 10; inactive = the rest.

What was measured:
Assay in all cases: NCI-60 one-dose screen, 48 h (100 = growth as untreated, 0 = no growth, -100 = all killed)
Conditions in all cases: 10 µM unless noted
[1] = tested on: DU-145 prostate
[2] = tested on: K-562 leukemia
[3] = tested on: MALME-3M melanoma
[4] = tested on: MDA-MB-231 breast
[5] = tested on: SF-268 CNS
[6] = tested on: SF-295 CNS
[7] = tested on: SF-539 CNS
[8] = tested on: UACC-257 melanoma
[9] = tested on: M14 melanoma
[10] = tested on: HCT-15 colon
[11] = tested on: HT29 colon
[12] = tested on: SNB-75 CNS
[13] = tested on: SNB-19 CNS
[14] = tested on: U251 CNS
[15] = tested on: PC-3 prostate
[16] = tested on: SK-MEL-5 melanoma
[17] = tested on: UACC-62 melanoma
[18] = tested on: LOX IMVI melanoma
[19] = tested on: SK-MEL-28 melanoma
[20] = tested on: RXF 393 renal

Compound	growth [1]	growth [2]	growth [3]	growth [4]	growth [5]	growth [6]	growth [7]	growth [8]	growth [9]	growth [10]	growth [11]	growth [12]	growth [13]	growth [14]	growth [15]	growth [16]	growth [17]	growth [18]	growth [19]	growth [20]
CN(C)C(=O)Nc1nc2cc(Cl)c(Cl)cc2[nH]1	4.55% (active)	-10% (active)	47.4%	46.1%	36.5%	9.99% (active)	-24.7% (active)	17%	-66.9% (active)	26.1%	5.63% (active)	14.7%	27%	25.6%	18.9%	19%	23.1%	47.8%	73.4%	–
COc1ccccc1C(OC(C)=O)OC(C)=O	109%	95.6%	108%	–	98.8%	96.6%	101%	87.5%	98.3%	103%	88.5%	96.4%	113%	97.3%	102%	101%	102%	92.9%	109%	111%
Cc1cc(NCCN(C(C)C)C(C)C)nc(/N=C(\N)Nc2ccc(Cl)c(C(F)(F)F)c2)n1	-29.5% (active)	-100% (active)	-74.5% (active)	-65.1% (active)	-85% (active)	-77.8% (active)	-97.8% (active)	-95.3% (active)	-89.8% (active)	-56.2% (active)	-86.6% (active)	-100% (active)	-83.3% (active)	-84.4% (active)	-94% (active)	-91.5% (active)	-91.6% (active)	-70.6% (active)	-87.2% (active)	–
Clc1ccc(CN2COc3c(ccc4cccnc34)C2)cc1Cl	6.34% (active)	-34.2% (active)	-11.3% (active)	19.7%	-3.19% (active)	-18.6% (active)	-36.7% (active)	-35.1% (active)	-3.94% (active)	16.3%	30.3%	9.33% (active)	18.5%	9.29% (active)	27.9%	-1% (active)	-38% (active)	2.29% (active)	33.5%	–
COc1ccc(-c2cnc(-c3ccc(F)cc3)[nH]2)cc1	113%	57.1%	288%	100%	92.6%	96.6%	105%	-25.1% (active)	-17.3% (active)	53.2%	16.4%	98.6%	98.5%	33.3%	73.7%	101%	82.2%	6.54% (active)	110%	–
O=C1CN(CCN2CC(=O)NC(=O)C2)CC(=O)N1	90.7%	106%	94.5%	102%	108%	85.9%	118%	104%	94.8%	114%	110%	76.1%	99%	100%	89.8%	87%	86.5%	93.7%	121%	–
Nc1nc2ccc(CNc3ccc(C(=O)NC(CC(=O)O)C(=O)O)cc3)cc2c(=O)[nH]1 (stereo not given)	44.9%	12.2%	71.7%	120%	40.1%	29.8%	38.4%	42.3%	32.8%	39.8%	18.6%	–	62.6%	49.5%	33.1%	30%	31.6%	19.5%	106%	–
CC1(C)N=C(N)N=C(N)N1c1ccc(OCC(=O)Nc2ccccc2)c(Cl)c1	39.1%	18.5%	55.1%	68.9%	28%	23.5%	23.8%	-3.5% (active)	25.7%	96.7%	17.6%	82.3%	49.4%	41%	14.8%	26.6%	18.2%	22.4%	76.3%	–
CCOc1ccc(Cc2nccc3cc(OCC)c(OCC)cc23)cc1OCC	77.2%	14.3%	80.2%	53.2%	78%	28%	65.9%	69%	70.8%	59.8%	25.2%	99.6%	62.5%	62.8%	52.9%	47.1%	50.7%	53.8%	91.7%	–
COc1ccc(-c2c(NC(=O)Nc3ccc(Cl)c(C(F)(F)F)c3)cnn2-c2ccc(S(N)(=O)=O)cc2)cc1	53.5%	11.7%	34.2%	52.7%	37.5%	38.6%	35.2%	34.9%	14.7%	68.3%	24.8%	65.7%	21.5%	15.6%	9.52% (active)	27%	41.2%	37.6%	42.2%	–
Cc1ccc(-c2cc(-c3nnc(SCC(=O)c4ccccc4)o3)c3ccccc3n2)cc1	95.2%	93.2%	107%	117%	88.9%	99.1%	94.2%	114%	97.2%	96.3%	90.1%	57.1%	101%	98.3%	95.5%	95.3%	90.8%	92.4%	96.6%	–
CCCC(=O)Oc1ccc(/C(=C(\C)c2ccc(OC)cc2)c2ccc(OCCN3CCCCC3)cc2)cc1	87.1%	21.9%	61.9%	109%	83.1%	61.5%	65.5%	68.5%	33.8%	64.1%	1.78% (active)	–	–	63.8%	64.7%	68.8%	63.6%	68.5%	63.9%	66.2%
O=C1C(SCCO)=C(SCCO)C(=O)N1c1ccc(-c2ccccc2)cc1	27.1%	-0.074% (active)	-44.5% (active)	95%	41.1%	103%	104%	-5.64% (active)	85.7%	-21.6% (active)	70.2%	71.9%	106%	60.2%	93.3%	103%	62.5%	-45% (active)	-66.7% (active)	–
COc1cc(NC(=O)c2cc(OC)c3ccn(C)c3c2)cc2c1C[C@]1(C)CC[C@@H](O)C(C)(C)[C@H]1O2	71.5%	20.2%	49.9%	57.7%	66.7%	-39.6% (active)	20.3%	62.2%	23.7%	58.1%	61.7%	–	72.9%	43.1%	41.7%	42%	53.5%	19.9%	36.9%	–
O=C(NOC1OC(CO)C(O)C(O)C1O)Nc1ccccc1 (stereo not given)	108%	69%	94.8%	99.2%	85.7%	98.5%	103%	107%	108%	109%	105%	105%	100%	102%	93.2%	104%	93.7%	96.7%	117%	–
O=C1OC(c2ccc(-c3ccccc3)cc2)=C/C1=C/C=C/c1ccccc1	111%	96%	104%	105%	90.5%	65.6%	105%	-13.8% (active)	112%	109%	113%	92.4%	99.1%	100%	105%	106%	96.8%	99.3%	103%	–
COc1ccc2c(c1)nnn1c3ncccc3c(N=O)c21	-56.1% (active)	-75% (active)	-8.37% (active)	-31.2% (active)	-50.4% (active)	24.2%	-71.2% (active)	-10% (active)	-67.5% (active)	-33.2% (active)	-48.8% (active)	-23.3% (active)	-4.29% (active)	-64.4% (active)	9.89% (active)	36%	-76.8% (active)	-59.1% (active)	16.2%	–
